MPTP block: inhibitors of mitochondrial permeability transition pore; 360,000 tested, 1.4% active; isolated mouse mitochondria, Ca2+ swelling absorbance, 30 min; inhibition, % at 10 µM;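 active = inhibition of 50% or more, scaled per plate between neutral and stimulator controls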
Platelet DG rel: platelet dense granule release activity. human platelet-rich plasma, SFLLRN dense granule ATP release, luminescence. inhibition, %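 (compounds screened at 7.5 µM in platelet-rich plasma)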. 300,000 tested, 0.22% active. AID 1663;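 active = mean replicate score, as percent of positive control, at or above 50; inconclusive = mean below 50 but at least one replicate at or above 50; inactive = mean and every replicate below 50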
HSP90 inh: inhibitors of HSP90 luciferase refolding in rabbit reticulocyte lysate | luciferase refolding luminescence, 3 h | inhibition, % at 5.6 µM | 290,000 tested, 0.91% active;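 active = inhibition above the screen-wide mean plus 3 SD, computed separately per campaign, cut at about 16% in these data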;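 also: inhibitors lower the luminescence because luciferase stays unfolded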
HSF-1 act: increases HSF-1 driven luciferase reporter signal; 300,000 tested, 1.7% active; AID 504408; activation, % at 9 µM; NIH3T3-HGL HSF-1 luciferase reporter, MG132, 8 h; 100% = twice DMSO control signal;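 active = mean replicate activation of at least 50% with a set share of replicates each reaching 50%; inconclusive = only one of those two conditions met; inactive = mean below 50% and too few replicates reaching it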
HSF1 inhib: HSF1 inhibition | AID 2098 | activity change, negative = inhibition, % at 7.5 µM (by protocol) | NIH3T3-HGL HSE-luciferase, MG132-induced, luminescence 8 h; stronger effect = lower value | 300,000 tested, 0.77% active;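 active = more than half of replicate wells show activity change below -50%, luminescence cut by over half; inconclusive = some wells, but at most half, below -50%; inactive = no replicate well below -50%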;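 also: luciferase reports HSF-1 transcriptional activity via heat shock element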
dFosB activator: mouse delta FosB homodimer activation | P13346 | purified delta FosB, TAMRA-CDK5 oligo fluorescence polarization; percent of positive-control signal above neutral wells | AID 493131 | activation, % at 25 µM | 340,000 tested, 0.99% active;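 active = mean activation above about 17%, with every replicate also reaching it, limit read from the data, passing the limit was not always enough; inconclusive = only one of the two conditions met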
HSP90 confirm: HSP90 inhibition, confirmation assay; shares compounds with HSP90 inh; rabbit reticulocyte lysate, luciferase refolding luminescence, 3 h; inhibition, % at 5.9 µM; 2,300 tested, 64% active; AID 1846; in the data active = inhibition above about 18%
FLuc counter: blocks native firefly luciferase in HSP90 counter-screen; purified native firefly luciferase, luminescence; shares compounds with HSP90 inh; AID 1847; 2,300 tested, 48% active; inhibition, % at 5.9 µM;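 active = inhibition above the mean inhibition of all tested sample wells plus 3 SD, cut at about 10% in these data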
Target sequence (P08659 whole entry, looked up): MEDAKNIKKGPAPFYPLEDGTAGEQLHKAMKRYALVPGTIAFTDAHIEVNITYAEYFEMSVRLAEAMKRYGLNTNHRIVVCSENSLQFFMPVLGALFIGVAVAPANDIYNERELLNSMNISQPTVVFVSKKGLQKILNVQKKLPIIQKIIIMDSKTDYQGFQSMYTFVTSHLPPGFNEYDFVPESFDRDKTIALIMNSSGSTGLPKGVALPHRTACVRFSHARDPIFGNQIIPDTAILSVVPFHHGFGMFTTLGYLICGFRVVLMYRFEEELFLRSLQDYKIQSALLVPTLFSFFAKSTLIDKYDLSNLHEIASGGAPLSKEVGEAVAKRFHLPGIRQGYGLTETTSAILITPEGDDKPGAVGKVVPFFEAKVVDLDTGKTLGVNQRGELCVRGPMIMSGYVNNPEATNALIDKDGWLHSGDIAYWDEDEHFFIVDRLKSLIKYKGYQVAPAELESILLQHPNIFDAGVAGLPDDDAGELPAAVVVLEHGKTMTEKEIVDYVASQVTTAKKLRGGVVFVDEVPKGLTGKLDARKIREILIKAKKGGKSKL
Numbers stand for hits; - = inactive; ? = inconclusive; . = no result given. Compounds with a hit are over-represented: about 4.9% of the library has one in this group of screens.

SMILES	MPTP block	Platelet DG rel	HSP90 inh	HSF-1 act	HSF1 inhib	dFosB activator	HSP90 confirm	FLuc counter
Cc1cc(C)n(C(=O)/C(C#N)=N\Nc2ccccc2[N+](=O)[O-])n1	-	-	-	-	-	-	.	.
CC(C)(C)c1ccc(-c2nnc3sc(-c4ccccn4)nn23)cc1	-	-	40.0	-	-53.0	-	53.7	25.9
Cc1cccc(-c2cc3nc4c(c(N5CCOCC5)n3n2)CCCC4)c1	-	-	40.1	.	.	-	59.0	58.2
Cc1cc2c(c(=O)n1Cc1ccccn1)C(c1ccc3c(c1)OCO3)C(C#N)=C(N)O2 (configuration not stated)	-	-	-	-	-	-	.	.
COC(=O)N1C(=O)[C@](c2ccccc2)(C(C)C)N1C(=O)OC	-	-	31.1	-	-	-	-	-
CCOCC(=O)Nc1cc(C(=O)NCCc2ccccc2)ccc1Cl	-	-	17.1	-	-	-	32.0	-
COc1ccc(C2=NN(C(=O)c3ccccc3)C(c3cccc([N+](=O)[O-])c3)C2)cc1 (configuration not stated)	-	-	-	-	-	-	.	.
NC(=O)CSc1ncc(-c2ccc([N+](=O)[O-])cc2)[nH]1	-	-	-	.	.	-	.	.
COc1cccc(N2CCc3c(C)nc4ccc(Cl)cc4c32)c1	-	-	-	-	-	-	.	.
CCn1c2ccccc2c2cc(NC(=O)CSc3nnc(-c4ccc(OC)c(OC)c4)n3N)ccc21	-	-	-	-	-	-	.	.
Cc1ccc(NC(=O)CN2C(=O)S/C(=C\c3ccc(-c4cccc(C(=O)O)c4C)o3)C2=O)cc1	.	-	25.6	-	-	.	24.1	-
O=C(Nc1ccc(NC(=O)C2CCCCC2)cn1)c1ccco1	-	-	21.6	-	-	-	54.8	47.5
CCC(=O)Nc1ccc(/C(C)=N/NC(=O)c2c(-c3ccccc3Cl)noc2C)cc1	-	-	-	-	-	-	.	.
CC(=O)NCCC(=O)Nc1nc(-c2ccc3ccccc3c2)cs1	-	-	-	-	-	-	.	.
CC1=NN(C(=O)Cn2nc([N+](=O)[O-])c(Br)c2C)C(O)(C(F)(F)F)C1 (configuration not stated)	-	-	-	-	-	-	.	.
COC(=O)c1nnn(CC(=O)NC(=O)Nc2ccccc2)c1C(=O)OC	-	-	-	-	-	-	.	.
Cc1cc(=O)oc2cc(OCC(=O)Nc3nccs3)ccc12	-	-	-	?	-	-	.	.
C#CCOCCOCCOCCNc1nc(N2CCN(C(=O)[C@H](Cc3cc4ccccc4[nH]3)n3cc([C@@H](N)C(C)CC)nn3)CC2)nc(N2CCN(C(=O)[C@H](Cc3cc4ccccc4[nH]3)n3cc([C@@H](N)Cc4ccc(O)cc4)nn3)CC2)n1 (some centres not stated)	.	-	21.1	-	-	.	27.2	-
C=CCOC(=O)C1=C[C@H](c2cn(C(C)=O)c3ccccc23)[C@@H](CCCO)[C@H](OCC)O1	-	-	-	-	-	-	.	.
O=C(O)c1cccc(N/N=C/C2=C(Cl)c3cc(Cl)ccc3SC2)c1	-	-	17.6	-	-	-	26.5	29.9
O=C(Nc1ccccc1)C1=C[C@@H](C2CCCCC2)C[C@@H](OCCCCO)O1	-	-	25.9	-	-	-	35.5	27.5
C#CCOCCOCCOCCNc1nc(N2CCN(C(=O)[C@H](Cc3cc4ccccc4[nH]3)n3cc([C@@H](N)CC(C)C)nn3)CC2)nc(N2CCN(C(=O)[C@H](Cc3cc4ccccc4[nH]3)n3cc([C@@H](N)CC(C)C)nn3)CC2)n1	-	-	20.4	-	-	-	18.2	-
O=CN(/C=C1\Sc2ccccc2C1=O)Cc1ccccc1	-	-	34.4	-	-	-	-	-
CCC(=O)Nc1cccc(-c2ccc(N3CCCCC3)nn2)c1	-	-	24.5	-	-	-	47.3	15.0
Cc1noc(C(=O)Nc2ccc(Cl)cc2)c1Cl	.	-	25.3	-	-	.	-	-
SMILES	MPTP block	Platelet DG rel	HSP90 inh	HSF-1 act	HSF1 inhib	dFosB activator	HSP90 confirm	FLuc counter
COc1ccc(-c2csc(NC(=S)NC(=O)/C=C/c3ccc(C(C)C)cc3)n2)cc1OC	-	-	18.9	-	-	-	-	-
CCOC(=O)c1sc(N)c(C#N)c1CSc1nc2ccc(C)cc2[nH]1	-	-	18.4	-	-	-	-	-
COCCn1c(SC(C)C(=O)Nc2ccc(N3CCOCC3)cc2)nnc1-c1ccncc1 (configuration not stated)	-	-	.	-	-	-	.	.
O=c1/c(=C\c2cccnc2)sc2nc3ccccc3n12	-	-	-	-	-	-	.	.
Cc1cccc(N2CCN(C(=O)CCNS(=O)(=O)c3cccs3)CC2C)c1 (configuration not stated)	-	-	-	-	-	-	.	.
COc1ccccc1/C=C/C(=O)Nc1ccc(S(=O)(=O)Nc2cc(C)on2)cc1	-	-	-	-	-	-	.	.
CC(C)(C)c1ccc(SCCc2ccccn2)cc1	-	-	-	?	-	-	.	.
CC(C)(C)c1ccc(C(=O)NCCOc2ccccc2F)cc1	-	-	62.9	-	-70.8	-	80.0	78.2
Cc1ccc(CN2C(=O)c3ccccc3Sc3ccc(C(=O)NCCCN4CCOCC4)cc32)cc1	-	-	-	-	-	-	.	.
Cc1cccc(OCC(=O)Nc2nccs2)c1C	-	-	27.0	56.2	-	-	29.3	13.5
Cc1cccc(OCCSCc2nc3ccccc3[nH]2)c1	-	-	-	-	-	-	.	.
Cc1cc(C(=O)CSc2ncccn2)c(C)n1Cc1ccco1	-	-	17.4	-	-	-	46.4	37.3
O=C(NCCN1CCOCC1)c1ccc2c(c1)N(Cc1cccc(F)c1)C(=O)c1ccccc1S2	-	-	20.3	-	-	-	-	-
COc1ccc(C(=O)Nn2c(SCc3ccc([N+](=O)[O-])cc3)nc3ccccc3c2=O)cc1	-	-	55.2	-	?	-	45.1	33.4
O=C(N/N=C/C=C/c1ccccc1)c1cccs1	-	-	-	?	-	-	.	.
CC1(C(=O)O)CCCN(C(=O)C2(c3ccc(Cl)cc3)CCCC2)C1 (configuration not stated)	-	.	.	.	.	.	.	.
O=C(NC1CCCCC1)c1noc2c1CCCCC2	-	-	19.1	-	-	-	31.1	14.1
Cc1ccccc1NC(=O)C1CCN(S(=O)(=O)c2cccc3nonc23)CC1	-	-	-	-	-	-	.	.
O=C(O)c1cccc(N/N=C/c2cccc3ccccc23)c1	-	-	63.4	-	-	-	87.0	89.5
Nc1nnc(SCc2ccccc2Cl)s1	-	-	-	-	-	-	.	.

Assay outcomes deposited in PubChem by several laboratories.
